PMC5700166

What was measured:
Assay in all cases: protein-binding microarray (PBM); PBM: ~300 nM protein, 6 mM HEPES pH 7.8, 80 mM KCl, 0.5 mM EDTA, 0.5 mM EGTA, 6% glycerol, 35 ng/ul poly-dIdC, 1% milk, 1 h, room temperature; Ap Aiptasia and Nv Nematostella (sea anemones) / Co Capsaspora / Aq Amphimedon (sponge) / Dm Drosophila / Hu human; RHD is the Rel homology domain; high values mean tight binding
Conditions in all cases: dsDNA, one strand shown
[1] = biological target: T1, GST-Ap-NF-kB RHD (Exaiptasia pallida (Aiptasia), UniProt A0A913YAJ5 2-422)
T1 sequence: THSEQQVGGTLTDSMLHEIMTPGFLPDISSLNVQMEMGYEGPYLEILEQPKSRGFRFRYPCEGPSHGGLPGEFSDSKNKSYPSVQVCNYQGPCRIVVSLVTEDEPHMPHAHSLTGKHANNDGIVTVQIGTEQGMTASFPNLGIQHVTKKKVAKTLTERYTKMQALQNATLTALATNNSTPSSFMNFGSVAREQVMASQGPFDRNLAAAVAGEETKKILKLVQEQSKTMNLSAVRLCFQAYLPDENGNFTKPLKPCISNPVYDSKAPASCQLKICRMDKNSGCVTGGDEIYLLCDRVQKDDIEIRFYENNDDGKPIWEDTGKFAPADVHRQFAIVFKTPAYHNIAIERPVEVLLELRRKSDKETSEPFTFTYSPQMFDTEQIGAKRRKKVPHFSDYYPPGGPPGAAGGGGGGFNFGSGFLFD

[2] = biological target: T2, GST-Nv-NF-kB (Cys allele) (Nematostella vectensis, UniProt E5G601 2-411)
T2 sequence: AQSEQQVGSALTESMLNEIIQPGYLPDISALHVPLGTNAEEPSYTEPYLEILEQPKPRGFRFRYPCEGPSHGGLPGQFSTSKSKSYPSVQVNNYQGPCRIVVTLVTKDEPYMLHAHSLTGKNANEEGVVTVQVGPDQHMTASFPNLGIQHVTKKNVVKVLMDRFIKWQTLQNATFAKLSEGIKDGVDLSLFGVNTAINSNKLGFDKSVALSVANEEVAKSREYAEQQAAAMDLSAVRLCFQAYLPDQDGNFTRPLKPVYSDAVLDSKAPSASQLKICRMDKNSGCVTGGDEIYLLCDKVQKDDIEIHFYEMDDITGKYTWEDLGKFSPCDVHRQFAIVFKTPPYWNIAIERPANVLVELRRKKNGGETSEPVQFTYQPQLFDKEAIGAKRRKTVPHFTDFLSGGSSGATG

[3] = biological target: T3, GST-Co-NF-kB (Capsaspora owczarzaki, UniProt F1ARL5 200-546)
T3 sequence: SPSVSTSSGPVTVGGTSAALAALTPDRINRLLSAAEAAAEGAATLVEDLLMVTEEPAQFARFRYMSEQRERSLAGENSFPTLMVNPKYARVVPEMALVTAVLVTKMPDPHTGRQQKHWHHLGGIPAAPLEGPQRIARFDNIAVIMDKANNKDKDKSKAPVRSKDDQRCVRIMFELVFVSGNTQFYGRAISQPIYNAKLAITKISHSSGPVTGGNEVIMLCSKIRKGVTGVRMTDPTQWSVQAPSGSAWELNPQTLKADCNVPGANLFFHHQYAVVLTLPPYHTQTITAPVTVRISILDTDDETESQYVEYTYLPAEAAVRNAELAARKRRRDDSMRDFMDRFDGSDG

[4] = biological target: T4, GST-Dm-Relish (Drosophila melanogaster, UniProt Q94527 99-473)
T4 sequence: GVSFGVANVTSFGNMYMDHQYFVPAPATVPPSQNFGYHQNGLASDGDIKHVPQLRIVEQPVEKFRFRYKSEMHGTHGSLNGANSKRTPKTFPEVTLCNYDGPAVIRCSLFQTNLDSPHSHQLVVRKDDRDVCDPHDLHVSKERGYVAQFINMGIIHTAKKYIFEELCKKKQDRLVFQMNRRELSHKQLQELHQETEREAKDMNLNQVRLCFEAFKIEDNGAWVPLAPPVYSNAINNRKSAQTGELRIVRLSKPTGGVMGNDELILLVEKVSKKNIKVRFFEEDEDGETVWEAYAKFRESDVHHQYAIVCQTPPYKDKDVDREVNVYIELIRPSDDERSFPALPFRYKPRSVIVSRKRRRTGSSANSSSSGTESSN

[5] = biological target: T5, GST-Aq-NF-kB (Amphimedon queenslandica, UniProt A9Y5G7 2-389)
T5 sequence: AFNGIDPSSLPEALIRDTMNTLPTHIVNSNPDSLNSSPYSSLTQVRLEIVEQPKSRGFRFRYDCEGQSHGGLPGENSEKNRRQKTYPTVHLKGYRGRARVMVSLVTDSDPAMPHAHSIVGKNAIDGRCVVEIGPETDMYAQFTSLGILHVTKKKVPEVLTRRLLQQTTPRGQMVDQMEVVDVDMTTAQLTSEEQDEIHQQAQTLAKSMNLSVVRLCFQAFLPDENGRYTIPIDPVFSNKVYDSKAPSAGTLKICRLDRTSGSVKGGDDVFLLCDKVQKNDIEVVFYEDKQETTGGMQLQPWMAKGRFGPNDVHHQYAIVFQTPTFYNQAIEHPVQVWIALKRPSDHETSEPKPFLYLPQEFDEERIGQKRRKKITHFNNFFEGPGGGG

Question: Which binding signal [1] does the source give for “CCGATTAACATCACGGGAAACTCTGATGTTAATCGGGTCTTGATTCGCTTGACGCTGCTG” here?
Answer: Its binding signal is 3.67 z-score.

Question: And the binding signal [2]?
Answer: The binding signal was 4.12 z-score.

Question: What about the binding signal [3] of the same sequence?
Answer: Its binding signal is 4.3 z-score.

Question: And the binding signal [4]?
Answer: Its binding signal is 1.55 z-score.

Question: What about the binding signal [5] of the same sequence?
Answer: Its binding signal is 4.35 z-score.

Question: “CCGATTAACATCAATCGTCCCCCTGATGTTAATCGGGTCTTGATTCGCTTGACGCTGCTG” was tested. Which binding signal [1] did it give?
Answer: The binding signal was 5.15 z-score.

Question: What about the binding signal [2] of the same sequence?
Answer: The binding signal was 4.15 z-score.

Question: What about the binding signal [3] of the same sequence?
Answer: The binding signal was 6.83 z-score.

Question: And the binding signal [4]?
Answer: Its binding signal is 2.93 z-score.

Question: What about the binding signal [5] of the same sequence?
Answer: Its binding signal is 4.81 z-score.

Question: How did the binding signal [1] turn out when “CCGATTAACATCACATTATCCCCTGATGTTAATCGGGTCTTGATTCGCTTGACGCTGCTG” was run?
Answer: Its binding signal is 4.81 z-score.

Question: And the binding signal [2]?
Answer: Its binding signal is 5.05 z-score.

Question: And the binding signal [3]?
Answer: Its binding signal is 4.75 z-score.

Question: And the binding signal [4]?
Answer: The binding signal was 2.4 z-score.

Question: What about the binding signal [5] of the same sequence?
Answer: Its binding signal is 3.81 z-score.

Question: How did the binding signal [1] turn out when “CCGATTAACATCACGGGAATTTCTGATGTTAATCGGGTCTTGATTCGCTTGACGCTGCTG” was run?
Answer: Its binding signal is 5.46 z-score.

Question: What about the binding signal [2] of the same sequence?
Answer: Its binding signal is 7.5 z-score.

Question: What about the binding signal [3] of the same sequence?
Answer: The binding signal was 5.53 z-score.

Question: And the binding signal [4]?
Answer: The binding signal was 5.6 z-score.

Question: And the binding signal [5]?
Answer: Its binding signal is 6.28 z-score.

Question: Which results are given for “CCGATTAACATCACAAAACTCCCTGATGTTAATCGGGTCTTGATTCGCTTGACGCTGCTG”?
Answer: binding signal [1]: 4.94 z-score; binding signal [2]: 6.58 z-score; binding signal [3]: 2.13 z-score; binding signal [4]: 5.41 z-score; binding signal [5]: 6.32 z-score

Question: Which results are given for “CCGATTAACATCAACTCCCCCCATGATGTTAATCGGGTCTTGATTCGCTTGACGCTGCTG”?
Answer: binding signal [1]: 5.39 z-score; binding signal [2]: 4.1 z-score; binding signal [3]: 6.49 z-score; binding signal [4]: 4.31 z-score; binding signal [5]: 4.72 z-score

Question: Which results are given for “CCGATTAACATCAAAATTCCCGGTGATGTTAATCGGGTCTTGATTCGCTTGACGCTGCTG”?
Answer: binding signal [1]: 4.57 z-score; binding signal [2]: 5.96 z-score; binding signal [3]: 5.57 z-score; binding signal [4]: 6.54 z-score; binding signal [5]: 5.5 z-score

Question: How did the binding signal [1] turn out when “CCGATTAACATCAAGGTAATCCCTGATGTTAATCGGGTCTTGATTCGCTTGACGCTGCTG” was run?
Answer: The binding signal was 4.1 z-score.

Question: And the binding signal [2]?
Answer: The binding signal was 2.08 z-score.

Question: What about the binding signal [3] of the same sequence?
Answer: The binding signal was 1.06 z-score.

Question: What about the binding signal [4] of the same sequence?
Answer: The binding signal was 5.22 z-score.

Question: And the binding signal [5]?
Answer: Its binding signal is 3.95 z-score.

Question: Which results are given for “CCGATTAACATCAGACAATTCCCTGATGTTAATCGGGTCTTGATTCGCTTGACGCTGCTG”?
Answer: binding signal [1]: 3.02 z-score; binding signal [2]: 5 z-score; binding signal [3]: 2.28 z-score; binding signal [4]: 1.37 z-score; binding signal [5]: 4.77 z-score

Question: How did the binding signal [1] turn out when “CCGATTAACATCAGGGGTTTACCTGATGTTAATCGGGTCTTGATTCGCTTGACGCTGCTG” was run?
Answer: Its binding signal is 5.65 z-score.

Question: What about the binding signal [2] of the same sequence?
Answer: Its binding signal is 5.44 z-score.

Question: What about the binding signal [3] of the same sequence?
Answer: Its binding signal is 1.56 z-score.

Question: What about the binding signal [4] of the same sequence?
Answer: The binding signal was 9.7 z-score.

Question: And the binding signal [5]?
Answer: Its binding signal is 6.9 z-score.

Question: Which results are given for “CCGATTAACATCAAATATACCCCTGATGTTAATCGGGTCTTGATTCGCTTGACGCTGCTG”?
Answer: binding signal [1]: 4.01 z-score; binding signal [2]: 3.4 z-score; binding signal [3]: 5.87 z-score; binding signal [4]: 2.64 z-score; binding signal [5]: 4.15 z-score

Question: Which binding signal [1] does the source give for “CCGATTAACATCAAGGGGAGTCCTGATGTTAATCGGGTCTTGATTCGCTTGACGCTGCTG” here?
Answer: The binding signal was 6.71 z-score.

Question: And the binding signal [2]?
Answer: The binding signal was 4.83 z-score.

Question: What about the binding signal [3] of the same sequence?
Answer: The binding signal was 2.5 z-score.

Question: And the binding signal [4]?
Answer: Its binding signal is 8.01 z-score.

Question: What about the binding signal [5] of the same sequence?
Answer: The binding signal was 5.29 z-score.

Question: With “CCGATTAACATCACGTATTTCCCTGATGTTAATCGGGTCTTGATTCGCTTGACGCTGCTG” as the sequence, how does the binding signal [1] read?
Answer: Its binding signal is 3.32 z-score.

Question: What about the binding signal [2] of the same sequence?
Answer: The binding signal was 4.03 z-score.

Question: What about the binding signal [3] of the same sequence?
Answer: The binding signal was 3.79 z-score.

Question: And the binding signal [4]?
Answer: Its binding signal is 4.26 z-score.

Question: And the binding signal [5]?
Answer: The binding signal was 3.99 z-score.

Question: With “CCGATTAACATCAGGAGATTCCCTGATGTTAATCGGGTCTTGATTCGCTTGACGCTGCTG” as the sequence, how does the binding signal [1] read?
Answer: The binding signal was 3.76 z-score.

Question: And the binding signal [2]?
Answer: Its binding signal is 5.47 z-score.

Question: And the binding signal [3]?
Answer: The binding signal was 2.78 z-score.

Question: And the binding signal [4]?
Answer: Its binding signal is 4.79 z-score.

Question: And the binding signal [5]?
Answer: The binding signal was 7.56 z-score.
